Measured values as given in PubChem BioAssay.
The source made the active and inactive calls.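 How the source made its calls: active means compounds whose cell count with miR-34 switched on is under 0.7 times the count with it off; inactive means the rest.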

Experiment: sensitizers of A549 cells to miR-34 induction, primary screen, imaging, A549 dox-inducible miR-34, nuclei and caspase counts (AID 1347080); further: test concentration not given here
Details: A549 miR-34 inducible, Hoechst nuclei count, 48 h
[1] = stronger effect = lower value, cell number ratio, induced over uninduced
[2] = measured here: relative caspase fold change +Dox/-Dox
[3] = measured here: total cells with miR-34 induction, stronger effect = lower value
[4] = measured here: total cells without miR-34 induction

Structure (SMILES) | fold change [1] | fold change [2] | cell count [3] | cell count [4]
FC(F)(F)c1ccc(/C=C/c2cc(Cl)cc(Cl)c2)cc1 | 1.01 (inactive) | 0.839 | 5620 | 5570
C[C@@H]1C[C@H]2O[C@@H]2/C=C\C=C\C(=O)Cc2c(Cl)c(O)cc(O)c2C(=O)O1 | 1.01 (inactive) | 1.3 | 2240 | 2220
CC(=O)c1ncc([C@@H](O)[C@H](O)[C@H](O)CO)[nH]1 | 0.931 (inactive) | 2.05 | 5900 | 6330
CCCCCCCC/C=C\CCCCCCCCOCCOP(=O)([O-])OCC[N+](C)(C)C | 0.927 (inactive) | 0.887 | 5510 | 5950
O=C(c1cccs1)c1ccc(OCCCO)c(Cl)c1Cl | 0.896 (inactive) | 0.529 | 5620 | 6270
CCCCC/C=C\C/C=C\C/C=C\CCCC/C=C\CCC(=O)O | 0.938 (inactive) | 0.754 | 5780 | 6170
CCCCC[C@H](O)/C=C/[C@H]1C(=O)C[C@H](O)[C@@H]1C/C=C/CCCC(=O)O | 0.96 (inactive) | 1.11 | 5890 | 6130
O=C(O)CCC/C=C\C[C@H]1C(=O)C=C[C@@H]1/C=C/[C@@H](O)COc1ccccc1 | 0.91 (inactive) | 1.28 | 5700 | 6260
[O-]/[N+](=N/O[C@@H]1O[C@H](CO)[C@H](O)[C@H](O)[C@H]1O)N1CCCC1 | 0.904 (inactive) | 0.427 | 6560 | 7260
CCCCCCCC/C=C\CCCCCCCC(=O)c1nc2ncccc2o1 | 0.938 (inactive) | 0.974 | 5390 | 5740
CCCCC[C@H](O)/C=C/[C@H]1[C@H](O)CC(=O)[C@H]1C/C=C\CCCC(=O)O | 0.969 (inactive) | 1.41 | 5730 | 5910
CN | 1.06 (inactive) | 0.984 | 4700 | 4430
CC(C)[C@H](O)C(=O)O | 0.982 (inactive) | 1.05 | 5470 | 5570
CCCCC[C@H](O)/C=C/[C@H]1[C@H](O)CC(=O)[C@@H]1CCCCCCCCC(=O)O | 0.947 (inactive) | 1.98 | 5400 | 5700
OCCC/C=C/c1ccccc1 | 0.953 (inactive) | 1.17 | 5920 | 6210
CC[C@@H]1/C=C(\C)C[C@H](C)C[C@H](OC)[C@H]2O[C@@](O)(C(=O)C(=O)N3CCCC[C@H]3C(=O)O[C@H](/C(C)=C/[C@@H]3CC[C@@H](O)[C@H](OC)C3)[C@H](C)[C@@H](O)CC1=O)[C@H](C)C[C@@H]2OC | 0.914 (inactive) | 1.28 | 3590 | 3930
CCCCC[C@H](O)/C=C/[C@H]1CCC(=O)[C@@H]1C/C=C\CCCC(=O)O | 0.932 (inactive) | 1.35 | 6060 | 6510
O=P(O)(O)OC1[C@H](O)[C@H](O)C(O)[C@H](O)[C@H]1O (stereo not given in full) | 1.11 (inactive) | 0.357 | 6420 | 5790
NC(=NCC[C@H](N)C(=O)O)NO | 0.915 (inactive) | 0.994 | 4720 | 5160
O=C(O)CCCCCCCCCCCNC(=O)NC12CC3CC(CC(C3)C1)C2 | 0.971 (inactive) | 0.546 | 5310 | 5470

Structure (SMILES) | fold change [1] | fold change [2] | cell count [3] | cell count [4]
CCCCC[C@@](C)(O)/C=C/[C@@H]1[C@@H](C/C=C\CCCC(=O)OC)[C@@H](O)C[C@H]1O | 0.949 (inactive) | 1.07 | 5940 | 6260
CCCCCC/C=C\CCCCCCCCCCOC(C)=O | 0.943 (inactive) | 0.538 | 5570 | 5900
CCCCC1C(=O)CC[C@H]2[C@@H]1CC(=O)[C@@H]2C/C=C\CCCC(=O)O (stereo not given in full) | 1.07 (inactive) | 1.48 | 5940 | 5580
CN(C)C(=O)CCSC(SCCC(=O)O)c1cccc(/C=C/c2ccc3ccc(Cl)cc3n2)c1 (stereo not given) | 1 (inactive) | 1.76 | 5360 | 5340
CCCCCCCCCCCCCCC(=O)N[C@H]1CCOC1=O | 0.982 (inactive) | 1.59 | 5560 | 5660
CCCCCCCCCCCC1N[C@H](C(=O)O)CS1 (stereo not given in full) | 0.939 (inactive) | 1.06 | 5330 | 5670
CCCCC[C@H](O)/C=C/[C@H]1[C@H](O)CC(=O)[C@@H]1C/C=C\CCCC(=O)Oc1ccc(NC(C)=O)cc1 | 0.993 (inactive) | 0.876 | 6020 | 6060
CCCCCCCCCCCCCCNC(=O)C1CCCCC1 | 0.905 (inactive) | 0.661 | 4920 | 5430
CCCOCCCCCCCCCC(=O)O | 1.02 (inactive) | 1.03 | 6150 | 6040
O=C(O)CCC/C=C\C[C@@H]1[C@@H](/C=C/[C@@H](O)Cc2ccccc2)[C@H](O)C[C@@H]1O | 0.969 (inactive) | 1.42 | 6070 | 6260
CCCCC[C@H](O)/C=C/[C@H]1C=CC(=O)[C@@H]1CCCCCCC(=O)OCC | 0.941 (inactive) | 1.83 | 5280 | 5620
CCCCC/C=C\C/C=C\C/C=C\C/C=C\CCCC(=O)OCc1ccsc1 | 0.989 (inactive) | 1.02 | 6270 | 6340
CCCCC[C@H](O)/C=C/[C@@H]1[C@@H](C/C=C\CCCC(=O)NCC)[C@@H](O)C[C@H]1O | 0.749 (inactive) | 1.63 | 5570 | 7440
CCCCCCCC(=O)CC[C@@H]1[C@@H](C/C=C\CCCC(=O)OC(C)C)[C@@H](O)C[C@H]1O | 0.954 (inactive) | 1.15 | 5890 | 6180
O=P(O)(O)O[C@@H]1[C@H](O)[C@H](O)[C@@H](OP(=O)(O)O)[C@H](OP(=O)(O)O)[C@H]1O | 0.931 (inactive) | 0.377 | 5940 | 6380
CCCCCCCCCCCCCCCCOC[C@H](COP(=O)([O-])OCCCCCC[N+](C)(C)C)OC(C)=O | 0.912 (inactive) | 1.73 | 5260 | 5770
O=C1OC2(c3ccc(O)cc3Oc3cc(OS(=O)(=O)c4c(F)c(F)c(F)c(F)c4F)ccc32)c2ccccc21 (stereo not given) | 1.09 (inactive) | 0.755 | 6600 | 6070
COc1cc(C[C@H]2COC(=O)[C@@H]2Cc2ccc(O)c(OC)c2)ccc1O | 0.981 (inactive) | 0.938 | 5500 | 5600
COc1ccc2c(c1)c(CC(=O)Nc1ccc(NC(C)=O)cc1)c(C)n2C(=O)c1ccc(Cl)cc1 | 1.05 (inactive) | 1.43 | 5880 | 5610
CC(C)(CCCCCCCCCCC(C)(C)CC(=O)O)CC(=O)O | 0.985 (inactive) | 0.985 | 6090 | 6180

Structure (SMILES) | fold change [1] | fold change [2] | cell count [3] | cell count [4]
CC(C)CCC[C@@H](C)[C@H]1CC[C@H]2[C@@H]3CC(=O)[C@@]4(O)C[C@@H](O)CC[C@]4(C)[C@H]3CC[C@]12C | 0.89 (inactive) | 2.89 | 5340 | 6000
COC(=O)CCCCCC[C@@H]1[C@@H](CC[C@@H](O)CSc2ccccc2F)[C@H](O)C[C@@H]1O | 0.962 (inactive) | 2.89 | 5920 | 6150
CCCCCCCCCCCCCCCC(=O)NC(C)C | 1.13 (inactive) | 0.996 | 6190 | 5500
CCCCC(C)(C)[C@H](O)/C=C/[C@H]1C(=O)C[C@H](O)[C@@H]1C/C=C\CCCC(=O)O | 1.04 (inactive) | 0.943 | 5440 | 5250
CCCCCCCCCSCCCCCCCC(=O)O | 0.943 (inactive) | 0.653 | 5310 | 5640
CCCCC[C@@](C)(O)/C=C/[C@H]1C(=O)C[C@H](O)[C@@H]1C/C=C\CCCC(=O)O | 0.936 (inactive) | 1.24 | 5370 | 5740
CCCCC[C@H](O)CC[C@@H]1[C@H]2Cc3cccc(OCC(=O)O)c3C[C@H]2C[C@H]1O | 0.95 (inactive) | 1.46 | 6200 | 6530
CCCCC(C)(C)[C@H](O)/C=C/[C@H]1C=CC(=O)[C@@H]1CCCCCCC(=O)O | 1 (inactive) | 1.69 | 5490 | 5490
c1ccc(C(OC2CCN(CCCc3nn[nH]n3)CC2)c2ccccc2)cc1 | 0.935 (inactive) | 1.12 | 5840 | 6240
O=C1C[C@@H]2[C@@H](/C=C/[C@@H](O)COc3cccc(C(F)(F)F)c3)[C@H](O)C[C@@H]2O1 | 0.96 (inactive) | 1.35 | 5650 | 5880
CCCCC/C=C\CCCCCCCCCCCCC(=O)O | 0.9 (inactive) | 1.51 | 4990 | 5540
CCCCC[C@H](O)/C=C/[C@H]1[C@H](O)CC(=O)[C@@H]1CCCCCCC(=O)NCCO | 0.954 (inactive) | 1.4 | 5990 | 6270
CCCCC/C=C\C/C=C\C/C=C\C/C=C\CCCC(=O)C(F)(F)F | 0.997 (inactive) | 0.841 | 5370 | 5390
O=C(O)CCC/C=C\C[C@H]1[C@@H](O)CC(=O)[C@@H]1/C=C/[C@@H](O)CCc1ccccc1 | 0.982 (inactive) | 1.03 | 5860 | 5960
CCCCC[C@H](O)/C=C/[C@@H]1[C@@H](C/C=C\CCCCOC)[C@@H](O)C[C@H]1O | 0.815 (inactive) | 1.35 | 5300 | 6500
Cc1c(C)c2c(c(C)c1O)CCC(C)(CCCC(C)C(=O)O)O2 (stereo not given) | 0.962 (inactive) | 0.303 | 5890 | 6120
CCCCC/C=C\CCCC/C=C\C/C=C\CCCC(=O)O | 0.917 (inactive) | 0.462 | 5360 | 5850
CCCCC[C@H](O)/C=C/[C@H]1C2CC(CO2)[C@@H]1C/C=C\CCCC(=O)O (stereo not given in full) | 0.956 (inactive) | 0.835 | 5400 | 5650
CCCCCCCCCCCCCC(=O)OCC | 1.01 (inactive) | 1.49 | 5310 | 5240
C[C@H](N)C(=O)CCCCCC(=O)O | 1.03 (inactive) | 0.642 | 6090 | 5890
